{"source": "PubChem BioAssay (EPA / NIEHS)", "note": "Values joined by “and” are separate entries in the source; they are usually repeats but may differ in a detail not shown here. Equal values may be shown once. Records with an inconclusive call do not appear. Some structures have more than one record in an assay (separate samples or runs), and their calls can disagree. Active and inactive are the calls of the source. The calls were made as follows, unless noted: active = hit-call score of the fitted dose curve at least 0.9, where 1 is the maximum; inconclusive = response in the unintended direction; inactive = score below 0.9.", "data": [{"tested_on": "not listed separately", "experiment": "CCTE_Simmons_CellTiterGLO_HEK293T: Viability Assessment in CCTE's Assays for Thyroperoxidase (TPO) Inhibition, Simmons Lab (AID 2283665);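 as to AC50: cells exposed to compound for 24 h before readout; actives reduce ATP signal below DMSO vehicle meaning cytotoxicity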", "details": "not given", "how_it_was_run": "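HEK293T, 10 000 cells/well, DMEM + 1% FBS; 8-pt titration 5 nM–87.5 uM [final], 0.5% DMSO; 24 hr, 37C, 5% CO2; CellTiter-Glo luminescence; n=3 biological replicates.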", "values": [{"smiles": "CC(C)(C)CC(C)(C)c1ccc(O)cc1", "AC50": "9.53 µM (active)"}, {"smiles": "NNC(=S)NN", "outcome": "inactive"}, {"smiles": "CCOC(=O)Nc1cccc(OC(=O)Nc2ccccc2)c1", "AC50": "16.6 µM (active)"}, {"smiles": "Clc1ccc(COC(Cn2ccnc2)c2ccc(Cl)cc2Cl)cc1", "note": "(stereo not drawn)", "AC50": "22.4 µM (active)"}, {"smiles": "CCCCCCCCSC(=O)Oc1cc(Cl)nnc1-c1ccccc1", "outcome": "inactive"}, {"smiles": "Cc1ccccc1N", "outcome": "inactive"}, {"smiles": "COP(=O)(OC)O/C(=C\\Cl)c1cc(Cl)c(Cl)cc1Cl", "AC50": "25 µM (active)"}, {"smiles": "Cc1ccc2ccccc2c1C", "AC50": "17.4 µM (active)"}, {"smiles": "CC(C)c1cccc(C(C)C)c1O", "AC50": "84.6 µM (active)"}, {"smiles": "CCC(C)(C)c1ccc(O)c(C(C)(C)CC)c1", "AC50": "0.847 µM (active)"}, {"smiles": "Cc1ccc(N)cc1Cl", "AC50": "18.4 µM (active)"}, {"smiles": "CCOP(=S)(OCC)SCSP(=S)(OCC)OCC", "AC50": "46.6 µM (active)"}, {"smiles": "OCc1ccco1", "outcome": "inactive"}, {"smiles": "Oc1cccc2cccnc12", "AC50": "15.8 µM (active) and 53.8 µM (active)"}, {"smiles": "CCOP(=S)(OCC)Oc1nc(Cl)c(Cl)cc1Cl", "AC50": "17.9 µM (active)"}, {"smiles": "O=C(Nc1ccc2[nH]ccc2c1)c1cc2cc(F)ccc2n1Cc1cccc(F)c1", "AC50": "0.753 µM (active)"}, {"smiles": "CCCCCCCCc1ccc(O)cc1", "AC50": "22.6 µM (active)"}, {"smiles": "CC12CC1(C)C(=O)N(c1cc(Cl)cc(Cl)c1)C2=O", "note": "(stereo not drawn)", "outcome": "inactive"}, {"smiles": "CC(C)(C)c1cc(O)ccc1O", "AC50": "85.6 µM (active) and 25.9 µM (active) and 27.6 µM (active)", "outcome": "inactive"}, {"smiles": "C[C@H]1CCCC(=O)CCC/C=C/c2cc(O)cc(O)c2C(=O)O1", "AC50": "89.2 µM (active)"}, {"smiles": "O=C(O)C(Cl)(Cl)Cl", "outcome": "inactive"}, {"smiles": "Clc1ccc(C2(Cn3cncn3)CC(Br)CO2)c(Cl)c1", "note": "(stereo not drawn)", "AC50": "95.2 µM (active)"}, {"smiles": "CC(C)(c1ccc(OCC2CO2)cc1)c1ccc(OCC2CO2)cc1", "note": "(stereo not drawn)", "AC50": "83.7 µM (active)"}, {"smiles": "CC1(C)CCC(Cc2ccc(Cl)cc2)C1(O)Cn1cncn1", "note": "(stereo not drawn)", "AC50": "89 µM (active)"}, {"smiles": "CC(C)(c1ccccc1)c1ccc(O)c(C(C)(C)c2ccccc2)c1", "AC50": "5.35 µM (active)"}]}, {"tested_on": "not listed separately", "experiment": "Tanguay_ZF_120hpf_TR_legacy: (Legacy) Oregon State University Tanguay Lab 120 Hour Post-fertilization zebrafish Assay for Touch Response (AID 2283667)", "details": "not given", "how_it_was_run": "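5D WT embryos; static exposure to 120 hpf, 28C, sealed/dark; DMSO 0.64% v/v final. TR scored present/absent; dead embryos excluded. Pos ctrl 5uM trimethyltin chloride.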", "values": [{"smiles": "CC(C)(C)CC(C)(C)c1ccc(O)cc1", "outcome": "inactive"}, {"smiles": "O=C(O)C(F)(F)C(F)(F)C(F)(F)C(F)(F)C(F)(F)C(F)(F)F", "outcome": "inactive"}, {"smiles": "Cc1ccccc1N", "outcome": "inactive"}, {"smiles": "CCC(C)(C)c1ccc(O)c(C(C)(C)CC)c1", "outcome": "inactive"}, {"smiles": "CCOP(=S)(OCC)SCSP(=S)(OCC)OCC", "outcome": "inactive"}, {"smiles": "Oc1cccc2cccnc12", "outcome": "inactive"}, {"smiles": "CCOP(=S)(OCC)Oc1nc(Cl)c(Cl)cc1Cl", "outcome": "inactive"}, {"smiles": "O=C(O)C(F)(F)C(F)(F)C(F)(F)C(F)(F)C(F)(F)C(F)(F)C(F)(F)C(F)(F)C(F)(F)C(F)(F)F", "outcome": "inactive"}, {"smiles": "NC(=O)O", "outcome": "inactive"}, {"smiles": "O=C(Nc1ccc2[nH]ccc2c1)c1cc2cc(F)ccc2n1Cc1cccc(F)c1", "outcome": "inactive"}, {"smiles": "CCCCCCCCc1ccc(O)cc1", "outcome": "inactive"}, {"smiles": "CC12CC1(C)C(=O)N(c1cc(Cl)cc(Cl)c1)C2=O", "note": "(stereo not drawn)", "outcome": "inactive"}, {"smiles": "CC(C)(C)c1cc(O)ccc1O", "outcome": "inactive"}, {"smiles": "O=C(O)C(Cl)(Cl)Cl", "outcome": "inactive"}, {"smiles": "CC(C)(c1ccccc1)c1ccc(O)c(C(C)(C)c2ccccc2)c1", "outcome": "inactive"}]}, {"read-out": "Cytochrome P450 (CYP24A1_1), CYP24A1 (gene 1591)", "experiment": "LTEA_HepaRG_CYP24A1_1: Life Technologies and Expression Analysis (LTEA) Assay for Cytochrome P450 (CYP24A1_1) using HepaRG (AID 2283671; active = hit-call score of the fitted dose curve at least 0.9, where 1 is the maximum; inactive = score below 0.9)", "details": "mRNA level, 48 h; actives raise or lower the signal", "how_it_was_run": "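In this test, gene induction or suppression of CYP24A1 in human HepaRG liver cells is measured by qRT-PCR after 48 h chemical treatment (eight concentrations, maximum 100 uM). Values are fitted bidirectionally relative to DMSO.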", "values": [{"smiles": "Oc1cccc2cccnc12", "outcome": "inactive"}, {"smiles": "O=C(O)C(F)(F)C(F)(F)C(F)(F)C(F)(F)C(F)(F)C(F)(F)C(F)(F)C(F)(F)C(F)(F)C(F)(F)F", "outcome": "inactive"}, {"smiles": "NC(=O)O", "outcome": "inactive"}]}, {"tested_on": "not listed separately", "experiment": "CCTE_Padilla_ZF_144hpf_TERATOSCORE: (Legacy) CCTE's 144 Hour Post-fertilization zebrafish Assay Teratoscore, Padilla Lab (AID 2283679; active = hit-call score of the fitted dose curve at least 0.9, where 1 is the maximum; inactive = score below 0.9;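 as to AC50: zebrafish embryos with chorions exposed by immersion from 6-8 hpf to 5 dpf with daily renewal; teratogenicity score from eye scoring of death hatching and malformations at 144 hpf; higher score means more developmental defects relative to DMSO baseline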)", "details": "not given", "how_it_was_run": "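Larvae scored by eye at 144 hpf for death, hatching and malformations after a day in clean Hanks'. Before that, daily-renewed exposure at 80 uM (0.4% DMSO, 26C) from roughly 6-8 hpf through 5 dpf, 4 embryos per chemical.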", "values": [{"smiles": "CC(C)(C)CC(C)(C)c1ccc(O)cc1", "AC50": "4.55 µM (active)"}, {"smiles": "CCC(C)(C)c1ccc(O)c(C(C)(C)CC)c1", "AC50": "4.87 µM (active) and 4.82 µM (active)"}, {"smiles": "CCOP(=S)(OCC)SCSP(=S)(OCC)OCC", "AC50": "5.5 µM (active)"}, {"smiles": "Oc1cccc2cccnc12", "AC50": "4.78 µM (active)"}, {"smiles": "CCOP(=S)(OCC)Oc1nc(Cl)c(Cl)cc1Cl", "AC50": "4.72 µM (active)"}, {"smiles": "O=C(O)C(F)(F)C(F)(F)C(F)(F)C(F)(F)C(F)(F)C(F)(F)C(F)(F)C(F)(F)C(F)(F)C(F)(F)F", "AC50": "8.02 µM (active)"}, {"smiles": "NC(=O)O", "outcome": "inactive"}, {"smiles": "CCCCCCCCc1ccc(O)cc1", "AC50": "5.21 µM (active)"}, {"smiles": "CC12CC1(C)C(=O)N(c1cc(Cl)cc(Cl)c1)C2=O", "note": "(stereo not drawn)", "outcome": "inactive"}, {"smiles": "CC(C)(C)c1cc(O)ccc1O", "AC50": "14.4 µM (active)"}, {"smiles": "O=C(O)C(Cl)(Cl)Cl", "outcome": "inactive"}, {"smiles": "CC(C)(c1ccccc1)c1ccc(O)c(C(C)(C)c2ccccc2)c1", "AC50": "4.58 µM (active)"}]}, {"tested_on": "not listed separately", "experiment": "STM_H9_OrnithineISnorm_perc: Stemina devTOX quickPredict H9 human embryonic stem cell (hESC)-based Assay for Ornithine (ORN) Metabolite Biomarker, Normalized (AID 2283712; active = hit-call score of the fitted dose curve at least 0.9, where 1 is the maximum; inactive = score below 0.9;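 also: ornithine released into spent medium during last day measured by mass spectrometry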)", "details": "not given", "how_it_was_run": "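H9 human embryonic stem cells kept pluripotent receive test chemical over 72 h, refreshed daily by media exchange. Media from the closing 24 h is deproteinized and analysed by UPLC-HRMS on an amide column; ornithine signal is scaled to labelled standard and vehicle.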", "values": [{"smiles": "O=C(Nc1ccc2[nH]ccc2c1)c1cc2cc(F)ccc2n1Cc1cccc(F)c1", "AC50": "3.5 µM (active)"}, {"smiles": "CC12CC1(C)C(=O)N(c1cc(Cl)cc(Cl)c1)C2=O", "note": "(stereo not drawn)", "AC50": "61 µM (active)"}, {"smiles": "CC(C)(C)c1cc(O)ccc1O", "outcome": "inactive"}, {"smiles": "O=C(O)C(Cl)(Cl)Cl", "outcome": "inactive"}]}, {"tested_on": "not listed separately", "experiment": "STM_H9_CystineISnorm_perc: Stemina devTOX quickPredict H9 human embryonic stem cell (hESC)-based Assay for Cystine (CYSS) Metabolite Biomarker, Normalized (AID 2283713; active = hit-call score of the fitted dose curve at least 0.9, where 1 is the maximum; inactive = score below 0.9)", "details": "not given", "how_it_was_run": "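H9 hESC, pluripotent; compound 72h, re-dosed q24h with medium change. Last-24h medium → 40% acetonitrile deproteinization → UPLC-HRMS. CYSS area / C13-CYSS standard, then % of 0.1% DMSO median.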", "values": [{"smiles": "O=C(Nc1ccc2[nH]ccc2c1)c1cc2cc(F)ccc2n1Cc1cccc(F)c1", "AC50": "1.27 µM (active)"}, {"smiles": "CC12CC1(C)C(=O)N(c1cc(Cl)cc(Cl)c1)C2=O", "note": "(stereo not drawn)", "AC50": "50 µM (active)"}, {"smiles": "CC(C)(C)c1cc(O)ccc1O", "outcome": "inactive"}, {"smiles": "O=C(O)C(Cl)(Cl)Cl", "outcome": "inactive"}]}, {"read-out": "not listed separately", "experiment": "CEETOX_H295R_MTT_cell_viability: Viability Assessment in the CeeTox HT-H295R MTT Assay (AID 2283718; active = hit-call score of the fitted dose curve at least 0.9, where 1 is the maximum; inactive = score below 0.9;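 as to AC50: curve fitted both ways so AC50 may mark viability loss or gain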)", "details": "not given", "how_it_was_run": "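MTT reduction (0.5 mg/ml, 4 h at 37 C; absorbance at 570 and 650 nm) gave viability as background-corrected percent change versus controls. H295R cells had 48 h forskolin (10 uM) prestimulation, then 48 h chemical exposure at 0.1% DMSO.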", "values": [{"smiles": "NNC(=S)NN", "outcome": "inactive"}, {"smiles": "COP(=O)(OC)O/C(=C\\Cl)c1cc(Cl)c(Cl)cc1Cl", "outcome": "inactive"}, {"smiles": "CCOP(=S)(OCC)SCSP(=S)(OCC)OCC", "outcome": "inactive"}, {"smiles": "CCC1(c2ccc(N)cc2)CCC(=O)NC1=O", "note": "(stereo not drawn)", "outcome": "inactive"}, {"smiles": "CCOP(=S)(OCC)Oc1nc(Cl)c(Cl)cc1Cl", "AC50": "93.2 µM (active)"}, {"smiles": "O=C(Nc1ccc2[nH]ccc2c1)c1cc2cc(F)ccc2n1Cc1cccc(F)c1", "outcome": "inactive"}, {"smiles": "CC12CC1(C)C(=O)N(c1cc(Cl)cc(Cl)c1)C2=O", "note": "(stereo not drawn)", "outcome": "inactive"}, {"smiles": "C[C@H]1CCCC(=O)CCC/C=C/c2cc(O)cc(O)c2C(=O)O1", "AC50": "69.8 µM (active)"}, {"smiles": "CC1(C)CCC(Cc2ccc(Cl)cc2)C1(O)Cn1cncn1", "note": "(stereo not drawn)", "outcome": "inactive"}]}]}
